# BAZ2B inh: qHTS Assay for Inhibitors of BAZ2B. Bromodomain adjacent to zinc finger domain protein 2B (Homo sapiens), Q9UIF8. AlphaScreen BAZ2B-H3K14Ac peptide displacement. Potency, µM (highest dose often 114 µM), without a hit: at the highest dose activity change, negative = inhibition, actives largely listed as inhibitors. 360,000 tested, 4.4% active; note: % is set by controls: 0 for no effect and ±100 for the full control effect; nearly all actives have a fitted effect of over 60% in size
#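 Complex of BAZ2B and biotin-H3K14Ac (50 nM apiece) forms over 30 min at RT, then faces library compounds up to 110 uM for another 30 min; AlphaScreen beads added, 20 min dark incubation, luminescence read.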
# GLS inh: qHTS for Inhibitors of Glutaminase (GLS); Glutaminase kidney isoform, mitochondrial (Homo sapiens), O94925; GLS enzymatic activity, qHTS titration; Potency, µM (top dose mostly 45.5 µM), inactives show top-dose activity change, negative = inhibition, actives largely listed as inhibitors; 410,000 tested, 0.21% active; note: % is set by controls: 0 for no effect and ±100 for the full control effect
#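 hKGA in 45 mM KH2PO4 pH 8.2, 0.02% Tween-20 with pin-transferred compounds; 1 mM L-glutamine (stock) plus glutamate oxidase/HRP/Amplex Red coupling added. Fluorescence read initially and after 30 min at RT.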
# JMJD2A Tudor: qHTS Assay for Inhibitors of JMJD2A-Tudor Domain; AlphaScreen JMJD2A-Tudor / H3K4me3 peptide binding; 390,000 tested, 4.4% active; Lysine-specific demethylase 4A (Homo sapiens), O75164; Potency, µM (titrated, usually from 114 µM), without a hit: at the top dose activity change, negative = inhibition, usual class: inhibitors; AID 504339, 2011; note: % is set by controls: 0 for no effect and ±100 for the full control effect; nearly all actives have a fitted effect of over 50% in size
# HP1b chromo inh: HTS for Inhibitors of HP1-beta Chromodomain Interactions with Methylated Histone Tails | AlphaScreen HP1-beta / biotin-H3K9me3 peptide binding | 390,000 tested, 0.56% active | AID 540317, 2011 | Potency, µM (highest dose often 114 µM), without a hit: at the top dose activity change, negative = inhibition, actives largely listed as inhibitors | Chromobox protein homolog 1 (Homo sapiens), P83916; note: nearly all actives have a fitted effect of over 70% in size
#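 HP1-beta protein (50 nM final) preincubated 30 min at room temperature with biotinylated H3(1-18)K9me3 peptide (50 nM) in PBS pH 7.4, 0.01% Tween-20, then compound added for 30 min. AlphaScreen streptavidin donor/nickel chelate acceptor beads (10 ug/mL final), 30 min dark, luminescence read.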
# G9a block: qHTS Assay for Inhibitors of Histone Lysine Methyltransferase G9a | G9a H3K9 monomethylation, AlphaScreen, 2 h | 350,000 tested, 8.8% active | Potency, µM (doses to about 102 µM), for inactives: top-dose activity, negative = inhibition, most hits filed as inhibitors | Histone-lysine N-methyltransferase EHMT2 (Homo sapiens), Q96KQ7 | AID 504332, 2011; note: % is set by controls: 0 for no effect and ±100 for the full control effect; nearly all actives have a fitted effect of over 75% in size
#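 Step 1: enzyme (final 20 nM) with compound, 15 min RT. Step 2: substrate peptide 500 nM and SAM 20 uM, 2 h RT. Step 3: anti-H3K9me1 antibody and AlphaScreen beads, 10 min, then plate read.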
# L3MBTL1 inh: qHTS Assay for the Inhibitors of L3MBTL1; 230,000 tested, 0.66% active; AlphaScreen L3MBTL1–H3K9me1 peptide binding; Lethal(3)malignant brain tumor-like protein 1 (Homo sapiens), Q9Y468; AID 485360, 2010; Potency, µM (doses to about 57.1 µM), for inactives: at the highest dose activity, negative = inhibition, actives largely listed as inhibitors; note: % is set by controls: 0 for no effect and ±100 for the full control effect; nearly all actives have a fitted effect of over 60% in size
# Target sequence (Q9Y468 whole entry, looked up): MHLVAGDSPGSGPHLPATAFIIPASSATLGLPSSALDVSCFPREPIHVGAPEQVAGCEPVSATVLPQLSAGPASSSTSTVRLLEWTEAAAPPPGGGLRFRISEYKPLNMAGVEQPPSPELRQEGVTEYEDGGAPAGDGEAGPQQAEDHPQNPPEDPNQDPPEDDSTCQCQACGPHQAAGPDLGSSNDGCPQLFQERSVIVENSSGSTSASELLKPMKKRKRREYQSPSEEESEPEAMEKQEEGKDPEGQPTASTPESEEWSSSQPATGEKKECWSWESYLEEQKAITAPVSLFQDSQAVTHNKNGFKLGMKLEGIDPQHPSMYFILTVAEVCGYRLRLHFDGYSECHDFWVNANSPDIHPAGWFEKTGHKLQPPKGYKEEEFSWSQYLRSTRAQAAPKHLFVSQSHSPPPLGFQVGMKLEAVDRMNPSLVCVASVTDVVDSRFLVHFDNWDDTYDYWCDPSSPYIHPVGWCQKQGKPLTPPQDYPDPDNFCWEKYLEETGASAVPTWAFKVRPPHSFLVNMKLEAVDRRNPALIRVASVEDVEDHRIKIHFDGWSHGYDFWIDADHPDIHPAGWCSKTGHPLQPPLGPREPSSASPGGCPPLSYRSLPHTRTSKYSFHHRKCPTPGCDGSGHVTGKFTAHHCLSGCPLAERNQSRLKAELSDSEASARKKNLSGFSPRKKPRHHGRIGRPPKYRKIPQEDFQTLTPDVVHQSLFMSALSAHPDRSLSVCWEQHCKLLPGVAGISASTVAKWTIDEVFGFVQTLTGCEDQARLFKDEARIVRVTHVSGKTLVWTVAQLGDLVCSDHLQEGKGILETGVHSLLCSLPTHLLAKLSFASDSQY
#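 Read-out is AlphaScreen signal from streptavidin donor and nickel chelate acceptor beads (10 ug/mL final each) bridging L3MBTL1 (50 nM) and biotinylated K9-monomethylated H3(1-15) peptide (75 nM), after 30 min compound exposure at room temperature.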
# Numbers without * were called inactive; ? = inconclusive; nt = no result given; ! = not active in a repeat; [ ] = dose if it differs, or a comment. Rows were chosen to be rich in hits. Some 10% of all compounds tested hit in one or more screens of this group. Calls come from the whole dose curve; as a rule, active = well fitted curve in the direction sought with a large enough effect; inconclusive = small, poorly fitted or top-dose-only effect, or another doubt; inactive = no such curve, though single readings can be large; an effect the other way counts as inactive or inconclusive. Potency is the fitted concentration of half-maximal effect.
SMILES,BAZ2B inh,GLS inh,JMJD2A Tudor,HP1b chromo inh,G9a block,L3MBTL1 inh
O=C(C(c1ccccc1)C(O)(c1ccccc1)c1ccccc1)N1CCOCC1 (stereo not given),nt,-12%,-9%,11%[57 µM],nt,nt
CCOc1ccc(-n2nc(CO)c(C(=O)NCc3ccccn3)n2)cc1,-17%,5%,-1%,57%,2%[59 µM],nt
O=C(c1ccc2c(=O)n3c(nc2c1)CCCCC3)N1CCN(c2ccc(F)cc2)CC1,-16%,-18%,-17%,-11%,-32%,1%
Cc1ccc(N2CCN(C(=O)Nc3cn(CC(C)C)c(=O)c4ccccc34)CC2)c(C)c1,0%[57.1 µM],5%,?,18%,?,nt
Cc1ccccc1CS(=O)(=O)c1ncc(Cl)c(C(=O)Nc2ccc(F)cc2)n1,-14%,9%,5%,33%,22µM*,nt
CC(C)(C)C(=O)Nc1sc2c(c1C#N)CCCCC2,-5%,-12%,21%[11.4 µM],-5%,13%[59 µM],-3%
COCCN(C(=O)CSc1nnc(Nc2ccccc2F)s1)c1c(N)n(Cc2ccccc2)c(=O)[nH]c1=O,-2%,8%,-16%[57.1 µM],3%,14µM*,nt
O=C(OCc1cc(=O)n2nc(-c3cccs3)sc2n1)c1ccc(F)cc1,-39%,-4%,-36%,-16%,9%[59 µM],nt
COc1cccc(-c2cc(C(=O)NCCCn3ccnc3)c3ccccc3n2)c1,?,-6%,-23%,14%,3.2µM*,-8%
O=C1c2cccnc2C(Nc2ccc(Br)cc2)N1Cc1cccs1 (stereo not given),nt,24%,?,9%,50µM*,nt
O=C(CCc1nc2cccnc2n1Cc1cccs1)Nc1cccc(Cl)c1,-16%,1%,-25%,21%,8%[59 µM],nt
CN(C)CCCNS(=O)(=O)c1ccc(N2CCN(Cc3ccc4c(c3)OCO4)CC2)c([N+](=O)[O-])c1,22µM*,6%,5.6µM*,22µM*,10µM*,nt
Cc1c(NC=C(C#N)C#N)c(=O)n(-c2ccccc2)n1C,2%,-7%,4%,45%,12%[0.501 µM],11%
CC(=O)c1ccc(N2CCN(C(=O)C(=O)c3c(C)[nH]c4ccccc34)CC2)cc1,4%,2%,-26%,6%,94%,nt
CCN(CC)c1ccc(NC(=O)C2CC(=O)N(Cc3ccccc3)C2)cc1 (stereo not given),45µM*,2%,56µM*,?,11µM*,32µM*
COc1ccc(NC2c3ncccc3C(=O)N2Cc2cccs2)cc1 (stereo not given),71µM*,3%,?,?,50µM*,-1%
Cn1cnc(S(=O)(=O)N2CCCC(C(=O)NCc3ccc(F)cc3)C2)c1 (stereo not given),-4%,-3%,5%,38%,7%[12.7 µM],nt
CC1CCN(C(=O)C2CCN(CC(C)c3ccccc3)CC2)CC1 (stereo not given),59%,-3%,?,?,?,0%
Cc1cccc(NC(=O)CN2C(=O)N/C(=C\c3ccccc3OCc3ccc(C(=O)O)cc3)C2=O)c1,71µM*,-21%,?,?,-51%[59 µM],nt
CCN(CC)c1ccc(-c2nc3cnccn3c2NC2CCCC2)cc1,-5%,?,79µM*,?,50µM*,-2%
Brc1ccc(-c2nn3c(-c4ccco4)nnc3s2)o1,50µM*,-11%,?,2%,14µM*,-15%
Cc1ccccc1NC(=O)CSc1nc2c(c(=O)n(C)c(=O)n2C)n1Cc1ccccc1F,-18%,0%,5%,36%,-5%[59 µM],nt
Cc1ccc(NC(=O)CSc2nc3ccccc3c3nc(CCn4c(C)nc5ccccc54)nn23)cc1F,-11%,-28%,-22%,-2%,-3%[59 µM],nt
Cc1ccc(NC(=O)C2CCC(CNS(=O)(=O)c3csc(C(N)=O)c3)CC2)cc1Cl (stereo not given),3%,-7%,2%,17%,8%[59 µM],nt
CCCOc1ccccc1C(=O)Nc1ccc(-c2nc3ccc(C)cc3s2)cc1,4%,1%,15%,45%,29%[59 µM],nt
SMILES,BAZ2B inh,GLS inh,JMJD2A Tudor,HP1b chromo inh,G9a block,L3MBTL1 inh
COc1cccc2oc3ccc(C#Cc4ccccn4)cc3c(=O)c12,-8%,0%,-15%,30%,50µM*,-6%
COc1ccccc1N1CCN(C2CCCN(S(=O)(=O)c3cccc(Cl)c3)C2)CC1 (stereo not given),?,15%,?,-23%,?,nt
CC(=O)OC(C(=O)Nc1nccs1)c1ccccc1 (stereo not given),-1%,-2%,-7%,38%,-8%,2%
O=C(c1cc(-n2cnnc2)ccc1Cl)N1CCN(c2nc(-c3ccccc3)cs2)CC1,-2%,3%,56µM*,?,6%,6%
Cc1ccc(OCC(=O)N(Cc2ccco2)Cc2ccco2)cc1,-30%,2%,-34%,-7%,-32%[59 µM],nt
COc1ccc2c(c1)c1c(c(=O)n(CCc3ccccc3)c(=O)n1Cc1cccc(F)c1)n2C,5%,2%,10%,39%,4%[59 µM],nt
COc1cc(/C=C(/C#N)C(=O)Nc2ccccc2)ccc1OCc1ccc(C(=O)O)cc1,56µM*,-4%,56µM*,-10%,?,nt
COc1ccc(OCC(=O)NNC(=O)C(=O)N2CCCC2)cc1,?,-3%,-4%,34%,20µM*,11%
Clc1ccc(OCc2nnc(SCc3nc4ccccc4[nH]3)n2Cc2ccco2)cc1,-31%,9%,?,-8%,40µM*,-2%
COc1ccccc1NC(=O)CSc1nnc2ccc(-c3cccnc3)nn12,71µM*,3%,-15%,14%,40µM*,-3%
CSc1ccccc1C(=O)NC1CCCN(c2ccc(C(F)(F)F)cn2)C1 (stereo not given),-13%[57.1 µM],-7%,-6%,67%,8.9µM*,nt
COc1cc(C(=O)NCC(c2ccc(N(C)C)cc2)N2CCc3ccccc32)cc(OC)c1OC (stereo not given),13µM*,29%,16µM*,?,18µM*,nt
COc1ccc(/C=N/n2cc(-c3ccccc3)nc2N)cc1,1%,1%,-34%,9%,-1%[59 µM],-11%
CC(C)OC(=O)C(C(=O)OC(C)C)=C1SC=CS1,nt,5%,nt,nt,28%[59 µM],nt

# Screens from PubChem.
